# According to paper PMC7862700, “An all-to-all approach to the identification of sequence-specific readers for epigenetic DNA modifications on cytosine”:
# Legend:
# Test in all cases: DAPPL (digital affinity profiling via proximity ligation, sequencing); 10 mM Tris-HCl pH 7.5, 50 mM NaCl, 1 mM DTT, 4% glycerol, room temperature, 30 min; GST-TFs on glutathione beads, 16-mer random dsDNA library, 0.1% formaldehyde crosslink after washing; high values mean tight binding
# Settings in all cases: protein: recombinant; tags: N-terminal GST; dsDNA, one strand shown
# [1] = target: T1, FLI1 (Homo sapiens, UniProt Q01543 1-452)
# T1 sequence: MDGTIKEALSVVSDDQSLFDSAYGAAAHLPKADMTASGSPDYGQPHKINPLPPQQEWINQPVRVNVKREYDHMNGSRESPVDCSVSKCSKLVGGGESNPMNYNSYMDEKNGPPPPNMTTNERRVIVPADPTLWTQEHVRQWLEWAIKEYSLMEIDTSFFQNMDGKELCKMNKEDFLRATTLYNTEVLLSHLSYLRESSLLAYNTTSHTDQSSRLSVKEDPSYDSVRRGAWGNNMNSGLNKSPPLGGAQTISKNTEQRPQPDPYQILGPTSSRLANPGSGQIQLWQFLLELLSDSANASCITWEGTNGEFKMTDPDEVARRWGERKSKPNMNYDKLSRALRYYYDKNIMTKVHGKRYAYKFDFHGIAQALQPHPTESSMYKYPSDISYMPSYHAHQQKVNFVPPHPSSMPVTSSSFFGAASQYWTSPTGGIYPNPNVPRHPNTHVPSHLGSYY
# Summary of the method: (§1)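 Binding signal is defined as a hexamer's read frequency for one factor over its frequency for the tag-only sample. To obtain reads, GST-fused human transcription factors were expressed in yeast, captured on glutathione beads, barcoded with DNA and pooled with that sample. Pools met 200 nmole of a 16-mer random double-stranded DNA library in Tris/NaCl/DTT/glycerol buffer for 30 min at room temperature before washing, 0.1% formaldehyde crosslinking, proximity ligation (BsaI/T4 ligase, 1 h, 37 °C), PCR and Illumina NextSeq500 sequencing.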
# [2] = target: T2, ELK1 (Homo sapiens, UniProt P19419 1-428)
# T2 sequence: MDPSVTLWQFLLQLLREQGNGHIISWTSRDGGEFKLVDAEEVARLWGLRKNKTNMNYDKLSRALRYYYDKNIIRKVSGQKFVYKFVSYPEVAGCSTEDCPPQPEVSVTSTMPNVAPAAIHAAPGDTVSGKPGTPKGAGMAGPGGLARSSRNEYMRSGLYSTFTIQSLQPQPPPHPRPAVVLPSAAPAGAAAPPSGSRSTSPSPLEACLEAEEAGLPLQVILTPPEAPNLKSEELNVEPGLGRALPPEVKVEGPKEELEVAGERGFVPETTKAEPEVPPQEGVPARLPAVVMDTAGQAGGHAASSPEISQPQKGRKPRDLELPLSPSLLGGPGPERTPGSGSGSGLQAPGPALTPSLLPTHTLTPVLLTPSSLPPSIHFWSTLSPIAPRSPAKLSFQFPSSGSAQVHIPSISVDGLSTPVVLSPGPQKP
# Summary of the method: as §1
# [3] = target: T3, GABPA (Homo sapiens, UniProt Q06546 1-454)
# T3 sequence: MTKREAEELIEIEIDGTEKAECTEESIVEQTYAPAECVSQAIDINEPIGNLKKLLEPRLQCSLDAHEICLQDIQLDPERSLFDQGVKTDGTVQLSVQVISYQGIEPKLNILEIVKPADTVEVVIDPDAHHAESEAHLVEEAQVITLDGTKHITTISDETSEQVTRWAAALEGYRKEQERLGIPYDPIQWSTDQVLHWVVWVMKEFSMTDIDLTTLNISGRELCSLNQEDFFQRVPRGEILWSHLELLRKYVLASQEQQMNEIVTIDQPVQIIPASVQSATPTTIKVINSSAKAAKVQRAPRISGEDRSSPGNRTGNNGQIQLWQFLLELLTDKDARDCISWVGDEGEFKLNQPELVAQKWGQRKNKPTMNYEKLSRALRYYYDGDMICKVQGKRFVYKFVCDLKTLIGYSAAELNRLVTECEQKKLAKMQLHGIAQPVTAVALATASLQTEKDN
# Summary of the method: as §1
# [4] = target: T4, ERG (Homo sapiens, UniProt P11308 1-479)
# T4 sequence: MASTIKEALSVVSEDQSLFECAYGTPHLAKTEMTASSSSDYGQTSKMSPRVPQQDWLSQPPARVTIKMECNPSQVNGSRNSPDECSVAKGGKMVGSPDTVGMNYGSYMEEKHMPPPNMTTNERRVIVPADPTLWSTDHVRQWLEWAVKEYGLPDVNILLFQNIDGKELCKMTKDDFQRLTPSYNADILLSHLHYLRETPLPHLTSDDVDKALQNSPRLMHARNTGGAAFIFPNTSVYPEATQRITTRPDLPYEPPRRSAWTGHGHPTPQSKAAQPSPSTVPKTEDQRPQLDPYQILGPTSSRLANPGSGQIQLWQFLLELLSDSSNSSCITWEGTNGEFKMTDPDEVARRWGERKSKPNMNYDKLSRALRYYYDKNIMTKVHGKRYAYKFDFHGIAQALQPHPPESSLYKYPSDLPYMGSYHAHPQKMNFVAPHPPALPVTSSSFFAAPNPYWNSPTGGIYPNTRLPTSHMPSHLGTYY
# Summary of the method: as §1
# [5] = target: ELF1 (Homo sapiens, UniProt P32519 1-619)
# Summary of the method: as §1
# [6] = target: T5, EHF (Homo sapiens, UniProt Q9NZC4 1-300)
# T5 sequence: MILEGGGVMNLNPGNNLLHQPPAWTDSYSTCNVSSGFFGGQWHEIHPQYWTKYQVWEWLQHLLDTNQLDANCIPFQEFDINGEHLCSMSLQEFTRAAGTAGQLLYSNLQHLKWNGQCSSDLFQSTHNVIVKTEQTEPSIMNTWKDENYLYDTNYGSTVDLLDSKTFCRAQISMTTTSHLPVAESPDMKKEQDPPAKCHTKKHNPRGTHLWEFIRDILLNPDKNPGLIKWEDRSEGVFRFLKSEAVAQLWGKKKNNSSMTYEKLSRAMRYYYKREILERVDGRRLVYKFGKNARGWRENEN
# Summary of the method: as §1
# [7] = target: SPI1 (Homo sapiens, UniProt P17947 1-270)
# Summary of the method: as §1
# [8] = target: SPIB (Homo sapiens, UniProt Q01892 1-262)
# Summary of the method: as §1
# [9] = target: T6, ELK3 (Homo sapiens, UniProt P41970 1-407)
# T6 sequence: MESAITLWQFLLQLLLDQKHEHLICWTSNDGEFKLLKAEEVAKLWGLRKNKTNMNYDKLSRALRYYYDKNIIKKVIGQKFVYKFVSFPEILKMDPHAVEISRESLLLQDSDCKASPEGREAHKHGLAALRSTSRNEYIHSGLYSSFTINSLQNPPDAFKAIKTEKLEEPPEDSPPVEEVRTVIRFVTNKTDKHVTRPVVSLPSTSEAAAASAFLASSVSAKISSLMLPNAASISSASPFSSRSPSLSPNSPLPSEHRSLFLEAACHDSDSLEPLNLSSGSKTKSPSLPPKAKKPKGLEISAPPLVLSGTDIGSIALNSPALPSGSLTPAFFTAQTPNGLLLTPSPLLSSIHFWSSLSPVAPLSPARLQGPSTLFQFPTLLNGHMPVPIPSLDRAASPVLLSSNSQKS
# Summary of the method: as §1
# [10] = target: T7, FEV (Homo sapiens, UniProt Q99581 1-238)
# T7 sequence: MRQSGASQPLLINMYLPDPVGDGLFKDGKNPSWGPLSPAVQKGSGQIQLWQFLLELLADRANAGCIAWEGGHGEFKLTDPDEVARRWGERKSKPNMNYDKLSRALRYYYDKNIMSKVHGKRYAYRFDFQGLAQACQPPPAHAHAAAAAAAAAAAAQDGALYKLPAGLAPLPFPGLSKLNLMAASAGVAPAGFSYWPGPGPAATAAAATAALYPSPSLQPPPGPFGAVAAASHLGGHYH
# Summary of the method: as §1
# [11] = target: ETV5 (Homo sapiens, UniProt P41161 1-510)
# Summary of the method: as §1
# [12] = target: ELF4 (Homo sapiens, UniProt Q99607 1-663)
# Summary of the method: as §1
# [13] = target: ETV1 (Homo sapiens, UniProt P50549 1-477)
# Summary of the method: as §1
# [14] = target: T8, ERF (Homo sapiens, UniProt P50548 1-548)
# T8 sequence: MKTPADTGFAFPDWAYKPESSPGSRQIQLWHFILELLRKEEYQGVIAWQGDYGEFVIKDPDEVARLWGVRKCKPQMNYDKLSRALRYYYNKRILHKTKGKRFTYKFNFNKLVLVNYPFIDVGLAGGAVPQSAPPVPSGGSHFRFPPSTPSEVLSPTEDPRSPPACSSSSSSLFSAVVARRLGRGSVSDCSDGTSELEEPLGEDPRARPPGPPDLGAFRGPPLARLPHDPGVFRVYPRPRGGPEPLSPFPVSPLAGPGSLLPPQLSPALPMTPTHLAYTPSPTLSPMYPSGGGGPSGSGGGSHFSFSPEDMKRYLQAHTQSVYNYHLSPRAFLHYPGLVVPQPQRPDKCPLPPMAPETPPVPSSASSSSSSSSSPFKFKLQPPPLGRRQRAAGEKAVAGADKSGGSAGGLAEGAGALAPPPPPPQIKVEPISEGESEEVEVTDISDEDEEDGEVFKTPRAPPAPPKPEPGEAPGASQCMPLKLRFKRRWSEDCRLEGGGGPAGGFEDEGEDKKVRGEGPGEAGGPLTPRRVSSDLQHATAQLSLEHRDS
# Summary of the method: as §1
# [15] = target: T9, ETV3L (Homo sapiens, UniProt Q6ZN32 1-361)
# T9 sequence: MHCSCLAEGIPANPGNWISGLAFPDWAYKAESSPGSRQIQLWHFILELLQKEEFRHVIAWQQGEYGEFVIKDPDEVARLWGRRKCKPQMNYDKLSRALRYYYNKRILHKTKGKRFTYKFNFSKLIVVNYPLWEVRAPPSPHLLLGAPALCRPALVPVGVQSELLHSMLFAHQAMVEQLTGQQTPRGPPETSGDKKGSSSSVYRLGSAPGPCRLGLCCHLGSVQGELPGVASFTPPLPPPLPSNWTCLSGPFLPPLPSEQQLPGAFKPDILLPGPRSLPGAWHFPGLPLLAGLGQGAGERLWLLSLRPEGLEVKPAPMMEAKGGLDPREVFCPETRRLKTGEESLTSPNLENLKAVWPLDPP
# Summary of the method: as §1
# [16] = target: T10, ETS2 (Homo sapiens, UniProt P15036 1-469)
# T10 sequence: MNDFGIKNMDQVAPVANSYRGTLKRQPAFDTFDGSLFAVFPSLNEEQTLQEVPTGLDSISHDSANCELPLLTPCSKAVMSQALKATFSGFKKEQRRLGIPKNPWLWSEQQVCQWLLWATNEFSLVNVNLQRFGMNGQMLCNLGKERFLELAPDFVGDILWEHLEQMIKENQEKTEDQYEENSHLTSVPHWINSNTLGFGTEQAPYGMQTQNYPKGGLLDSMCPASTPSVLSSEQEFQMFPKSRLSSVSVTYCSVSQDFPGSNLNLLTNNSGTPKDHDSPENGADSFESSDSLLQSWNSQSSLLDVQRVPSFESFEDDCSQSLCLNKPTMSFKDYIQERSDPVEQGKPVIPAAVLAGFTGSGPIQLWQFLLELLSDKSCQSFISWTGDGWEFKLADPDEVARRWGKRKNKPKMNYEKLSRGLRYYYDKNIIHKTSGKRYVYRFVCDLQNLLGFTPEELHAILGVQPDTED
# Summary of the method: as §1
# [17] = target: T11, SPDEF (Homo sapiens, UniProt O95238 1-335)
# T11 sequence: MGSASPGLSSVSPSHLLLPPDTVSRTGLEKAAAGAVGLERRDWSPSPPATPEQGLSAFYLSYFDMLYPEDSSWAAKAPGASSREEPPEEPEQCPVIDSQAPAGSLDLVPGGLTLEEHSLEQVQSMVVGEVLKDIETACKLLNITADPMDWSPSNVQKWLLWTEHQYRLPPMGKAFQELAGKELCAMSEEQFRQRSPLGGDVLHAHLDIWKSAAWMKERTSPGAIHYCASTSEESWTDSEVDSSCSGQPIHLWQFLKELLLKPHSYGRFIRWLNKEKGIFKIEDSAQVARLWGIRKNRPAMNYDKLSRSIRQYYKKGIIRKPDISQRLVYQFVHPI
# Summary of the method: as §1
# [18] = target: T12, ETV3 (Homo sapiens, UniProt P41162-2 1-143)
# T12 sequence: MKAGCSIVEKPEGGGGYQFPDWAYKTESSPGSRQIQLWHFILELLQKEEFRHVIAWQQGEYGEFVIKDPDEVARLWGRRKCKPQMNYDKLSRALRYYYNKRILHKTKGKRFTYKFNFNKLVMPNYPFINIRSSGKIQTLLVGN
# Summary of the method: as §1
# [19] = target: ETV6 (Homo sapiens, UniProt P41212 1-452)
# Summary of the method: as §1
# Chain of ELF1 (P32519 whole entry): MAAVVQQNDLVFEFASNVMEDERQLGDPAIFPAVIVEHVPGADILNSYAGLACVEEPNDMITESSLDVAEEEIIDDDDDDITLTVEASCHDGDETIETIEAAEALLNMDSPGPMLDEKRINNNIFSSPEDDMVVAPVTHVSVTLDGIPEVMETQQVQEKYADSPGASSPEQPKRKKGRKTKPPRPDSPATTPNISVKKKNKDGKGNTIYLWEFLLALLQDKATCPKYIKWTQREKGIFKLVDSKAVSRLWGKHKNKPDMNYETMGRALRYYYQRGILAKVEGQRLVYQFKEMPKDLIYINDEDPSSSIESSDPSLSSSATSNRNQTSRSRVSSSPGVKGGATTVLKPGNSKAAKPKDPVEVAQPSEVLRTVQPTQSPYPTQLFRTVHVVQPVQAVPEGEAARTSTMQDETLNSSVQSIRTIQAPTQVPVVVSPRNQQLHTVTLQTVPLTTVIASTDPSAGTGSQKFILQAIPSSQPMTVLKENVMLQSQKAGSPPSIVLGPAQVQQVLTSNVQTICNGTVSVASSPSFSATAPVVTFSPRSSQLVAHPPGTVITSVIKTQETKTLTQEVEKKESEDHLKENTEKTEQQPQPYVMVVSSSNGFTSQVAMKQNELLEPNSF
# Chain of ELF4 (Q99607 whole entry): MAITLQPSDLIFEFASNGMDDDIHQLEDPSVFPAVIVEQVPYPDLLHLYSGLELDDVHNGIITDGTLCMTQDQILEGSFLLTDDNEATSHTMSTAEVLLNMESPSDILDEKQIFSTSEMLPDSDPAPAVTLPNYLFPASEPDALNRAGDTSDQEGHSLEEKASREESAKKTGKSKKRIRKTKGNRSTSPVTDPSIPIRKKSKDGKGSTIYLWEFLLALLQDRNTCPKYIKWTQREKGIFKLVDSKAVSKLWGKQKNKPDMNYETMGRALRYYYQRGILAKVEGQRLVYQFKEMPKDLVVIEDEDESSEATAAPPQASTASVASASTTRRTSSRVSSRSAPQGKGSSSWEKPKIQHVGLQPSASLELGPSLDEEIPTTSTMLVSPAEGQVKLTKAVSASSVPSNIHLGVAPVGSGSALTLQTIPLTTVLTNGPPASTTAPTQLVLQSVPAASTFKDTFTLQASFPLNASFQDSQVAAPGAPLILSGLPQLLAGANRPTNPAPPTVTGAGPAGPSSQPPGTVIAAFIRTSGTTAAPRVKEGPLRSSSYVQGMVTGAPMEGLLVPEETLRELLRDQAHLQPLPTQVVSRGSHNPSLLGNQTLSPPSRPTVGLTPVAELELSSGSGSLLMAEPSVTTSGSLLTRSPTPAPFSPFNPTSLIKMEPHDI
# Chain of ETV5 (P41161 whole entry): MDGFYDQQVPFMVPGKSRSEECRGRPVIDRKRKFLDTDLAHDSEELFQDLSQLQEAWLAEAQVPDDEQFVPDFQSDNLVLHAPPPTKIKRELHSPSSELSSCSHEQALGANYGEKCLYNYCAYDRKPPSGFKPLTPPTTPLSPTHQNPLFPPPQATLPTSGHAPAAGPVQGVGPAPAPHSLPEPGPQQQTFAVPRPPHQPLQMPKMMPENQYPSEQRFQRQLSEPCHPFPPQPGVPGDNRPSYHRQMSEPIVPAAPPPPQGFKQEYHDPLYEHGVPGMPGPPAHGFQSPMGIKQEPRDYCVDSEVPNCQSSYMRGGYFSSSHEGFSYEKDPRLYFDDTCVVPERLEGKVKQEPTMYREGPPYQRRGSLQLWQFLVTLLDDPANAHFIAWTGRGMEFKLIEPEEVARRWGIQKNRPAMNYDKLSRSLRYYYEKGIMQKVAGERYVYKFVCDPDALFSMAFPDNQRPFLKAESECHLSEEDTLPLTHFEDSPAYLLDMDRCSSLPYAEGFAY
# Chain of ETV1 (P50549 whole entry): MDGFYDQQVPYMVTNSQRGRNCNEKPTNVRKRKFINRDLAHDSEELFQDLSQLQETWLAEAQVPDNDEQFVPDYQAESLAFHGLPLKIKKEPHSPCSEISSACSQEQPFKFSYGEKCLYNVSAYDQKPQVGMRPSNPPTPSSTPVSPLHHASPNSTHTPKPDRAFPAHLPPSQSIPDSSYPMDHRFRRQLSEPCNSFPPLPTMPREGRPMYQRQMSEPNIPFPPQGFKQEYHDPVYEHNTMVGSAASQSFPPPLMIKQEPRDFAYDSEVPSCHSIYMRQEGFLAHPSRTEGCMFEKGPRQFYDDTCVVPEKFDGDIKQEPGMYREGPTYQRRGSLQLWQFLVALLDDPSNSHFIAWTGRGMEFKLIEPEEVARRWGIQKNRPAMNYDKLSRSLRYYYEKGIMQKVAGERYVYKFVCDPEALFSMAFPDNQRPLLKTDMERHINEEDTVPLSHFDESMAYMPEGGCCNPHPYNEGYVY
# Chain of SPIB (Q01892 whole entry): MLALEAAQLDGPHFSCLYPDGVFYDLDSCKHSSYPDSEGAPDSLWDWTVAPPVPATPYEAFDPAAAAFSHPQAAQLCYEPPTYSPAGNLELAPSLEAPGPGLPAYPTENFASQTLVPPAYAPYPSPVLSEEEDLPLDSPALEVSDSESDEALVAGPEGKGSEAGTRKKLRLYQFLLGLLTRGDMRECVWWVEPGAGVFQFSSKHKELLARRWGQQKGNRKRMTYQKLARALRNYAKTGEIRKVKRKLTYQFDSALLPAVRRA
# Chain of ETV6 (P41212 whole entry): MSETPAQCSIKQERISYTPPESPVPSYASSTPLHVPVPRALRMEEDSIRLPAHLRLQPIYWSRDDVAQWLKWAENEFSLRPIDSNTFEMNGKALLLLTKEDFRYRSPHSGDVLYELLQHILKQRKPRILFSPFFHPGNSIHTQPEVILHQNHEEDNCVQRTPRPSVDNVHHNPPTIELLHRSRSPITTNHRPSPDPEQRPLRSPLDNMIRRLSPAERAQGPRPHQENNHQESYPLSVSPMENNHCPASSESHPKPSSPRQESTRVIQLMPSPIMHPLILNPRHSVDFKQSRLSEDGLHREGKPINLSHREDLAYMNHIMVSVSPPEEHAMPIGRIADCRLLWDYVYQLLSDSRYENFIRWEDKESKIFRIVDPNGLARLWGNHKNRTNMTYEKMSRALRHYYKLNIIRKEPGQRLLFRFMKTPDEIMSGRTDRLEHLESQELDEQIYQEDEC
sequence,measurement,setting,value
TCATAC,binding signal,[1],"1.08 fold enrichment (6-mer frequency, TF over GST control)"
same,binding signal,[2],"1.1 fold enrichment (6-mer frequency, TF over GST control)"
same,binding signal,[3],"1.09 fold enrichment (6-mer frequency, TF over GST control)"
same,binding signal,[4],"1.14 fold enrichment (6-mer frequency, TF over GST control)"
same,binding signal,[5],"1.15 fold enrichment (6-mer frequency, TF over GST control)"
same,binding signal,[6],"1.02 fold enrichment (6-mer frequency, TF over GST control)"
same,binding signal,[7],"1.13 fold enrichment (6-mer frequency, TF over GST control)"
same,binding signal,[8],"1.16 fold enrichment (6-mer frequency, TF over GST control)"
same,binding signal,[9],"1.17 fold enrichment (6-mer frequency, TF over GST control)"
same,binding signal,[10],"1.07 fold enrichment (6-mer frequency, TF over GST control)"
same,binding signal,[11],"1.02 fold enrichment (6-mer frequency, TF over GST control)"
same,binding signal,[12],"1.07 fold enrichment (6-mer frequency, TF over GST control)"
same,binding signal,[13],"1.14 fold enrichment (6-mer frequency, TF over GST control)"
same,binding signal,[14],"1.2 fold enrichment (6-mer frequency, TF over GST control)"
same,binding signal,[15],"1.13 fold enrichment (6-mer frequency, TF over GST control)"
same,binding signal,[16],"1.06 fold enrichment (6-mer frequency, TF over GST control)"
same,binding signal,[17],"1.05 fold enrichment (6-mer frequency, TF over GST control)"
same,binding signal,[18],"1.01 fold enrichment (6-mer frequency, TF over GST control)"
same,binding signal,[19],"1.01 fold enrichment (6-mer frequency, TF over GST control)"
